Test [1] addresses Proto-oncogene tyrosine-protein kinase receptor Ret (Homo sapiens) (UniProt P07949). The conditions noted are these: at 10 µM.
The target in test [2] is Macrophage-stimulating protein receptor (Homo sapiens) (UniProt Q04912). The conditions noted are these: at 1 µM.
For test [3] the target is unchanged. The conditions noted are these: at 10 µM.
The target in test [4] is T1, Tyrosine-protein kinase receptor TYRO3 (Homo sapiens) (UniProt Q06418).
T1 sequence (whole entry): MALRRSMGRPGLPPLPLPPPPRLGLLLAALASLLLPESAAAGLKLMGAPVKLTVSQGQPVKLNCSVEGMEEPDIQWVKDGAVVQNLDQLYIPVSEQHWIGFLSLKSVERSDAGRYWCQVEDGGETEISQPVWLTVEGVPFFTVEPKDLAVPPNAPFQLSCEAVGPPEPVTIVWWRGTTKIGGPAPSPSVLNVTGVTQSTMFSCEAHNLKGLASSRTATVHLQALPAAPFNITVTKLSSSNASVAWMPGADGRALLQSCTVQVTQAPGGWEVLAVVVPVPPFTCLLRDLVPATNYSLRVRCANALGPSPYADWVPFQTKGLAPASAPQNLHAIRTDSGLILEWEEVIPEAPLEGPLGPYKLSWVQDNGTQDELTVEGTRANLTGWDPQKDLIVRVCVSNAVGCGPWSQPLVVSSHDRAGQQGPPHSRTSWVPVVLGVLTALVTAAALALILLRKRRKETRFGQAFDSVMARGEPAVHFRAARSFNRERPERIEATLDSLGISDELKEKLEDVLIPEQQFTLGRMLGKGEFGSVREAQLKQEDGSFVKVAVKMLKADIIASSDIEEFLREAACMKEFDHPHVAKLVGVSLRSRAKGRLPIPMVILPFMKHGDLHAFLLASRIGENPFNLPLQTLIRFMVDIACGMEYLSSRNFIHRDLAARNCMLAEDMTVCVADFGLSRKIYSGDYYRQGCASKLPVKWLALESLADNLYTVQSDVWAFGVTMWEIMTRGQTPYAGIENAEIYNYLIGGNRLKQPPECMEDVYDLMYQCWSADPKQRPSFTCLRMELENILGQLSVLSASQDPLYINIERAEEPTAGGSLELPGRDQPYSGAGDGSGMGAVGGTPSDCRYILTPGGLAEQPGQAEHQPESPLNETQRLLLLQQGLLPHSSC
The conditions noted are these: at 10 µM.

The target in test [5] is Ribosomal protein S6 kinase alpha-1 (Homo sapiens) (UniProt Q15418). The conditions noted are these: at 1 µM.
The target is the same in test [6]. The conditions noted are these: at 10 µM.
The target in test [7] is Ribosomal protein S6 kinase alpha-2 (Homo sapiens) (UniProt Q15349). The conditions noted are these: at 1 µM.
Chain of Ribosomal protein S6 kinase alpha-2 (Homo sapiens) (Q15349 whole entry): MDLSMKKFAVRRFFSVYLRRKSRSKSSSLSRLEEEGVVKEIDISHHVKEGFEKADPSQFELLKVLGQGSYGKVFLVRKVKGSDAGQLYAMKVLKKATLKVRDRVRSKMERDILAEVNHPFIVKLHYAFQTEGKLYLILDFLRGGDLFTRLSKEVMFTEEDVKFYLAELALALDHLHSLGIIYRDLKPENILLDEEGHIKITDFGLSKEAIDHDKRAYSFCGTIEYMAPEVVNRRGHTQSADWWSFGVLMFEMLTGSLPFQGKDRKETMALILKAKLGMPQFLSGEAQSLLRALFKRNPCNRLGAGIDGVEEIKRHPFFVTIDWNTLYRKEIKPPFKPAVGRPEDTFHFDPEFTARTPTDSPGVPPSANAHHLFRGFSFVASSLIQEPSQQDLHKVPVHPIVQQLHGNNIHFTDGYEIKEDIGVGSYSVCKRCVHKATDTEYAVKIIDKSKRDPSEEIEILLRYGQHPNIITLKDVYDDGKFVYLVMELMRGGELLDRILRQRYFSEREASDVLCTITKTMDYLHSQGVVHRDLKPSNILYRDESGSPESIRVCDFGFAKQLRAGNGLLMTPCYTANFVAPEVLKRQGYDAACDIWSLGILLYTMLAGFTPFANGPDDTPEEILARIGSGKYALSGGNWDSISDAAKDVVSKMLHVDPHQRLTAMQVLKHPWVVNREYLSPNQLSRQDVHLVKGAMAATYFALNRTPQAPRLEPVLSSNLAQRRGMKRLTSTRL
The target is the same in test [8]. The conditions noted are these: at 10 µM.
Test [9] has as its target Ribosomal protein S6 kinase alpha-3 (Homo sapiens) (UniProt P51812). The conditions noted are these: at 1 µM.
Test [10] has the same target. The conditions noted are these: at 10 µM.
The target in test [11] is Ribosomal protein S6 kinase alpha-6 (Homo sapiens) (UniProt Q9UK32). The conditions noted are these: at 10 µM.
Test [12] addresses Proto-oncogene tyrosine-protein kinase receptor Ret (Homo sapiens) (UniProt P07949). The conditions noted are these: at 1 µM.
The target in test [13] is Ribosomal protein S6 kinase alpha-6 (Homo sapiens) (UniProt Q9UK32). The conditions noted are these: at 1 µM.
The target of test [14] is Mitogen-activated protein kinase 14 (Homo sapiens) (UniProt Q16539). The conditions noted are these: at 1 µM.
Chain of Mitogen-activated protein kinase 14 (Homo sapiens) (Q16539 whole entry): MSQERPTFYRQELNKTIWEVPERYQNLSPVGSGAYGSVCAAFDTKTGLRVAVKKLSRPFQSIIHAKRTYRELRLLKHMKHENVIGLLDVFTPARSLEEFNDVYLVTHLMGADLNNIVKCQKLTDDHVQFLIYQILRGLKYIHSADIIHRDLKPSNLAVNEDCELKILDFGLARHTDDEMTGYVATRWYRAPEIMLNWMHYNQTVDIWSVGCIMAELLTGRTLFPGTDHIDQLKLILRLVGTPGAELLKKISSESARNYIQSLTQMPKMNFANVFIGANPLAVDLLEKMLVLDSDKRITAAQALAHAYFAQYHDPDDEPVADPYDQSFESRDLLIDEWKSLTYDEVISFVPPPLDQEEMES
Test [15] shares this target. The conditions noted are these: at 10 µM.
For test [16], the target named is Rho-associated protein kinase 2 (Homo sapiens) (UniProt O75116). The conditions noted are these: at 10 µM.
Chain of Rho-associated protein kinase 2 (Homo sapiens) (O75116 whole entry, looked up): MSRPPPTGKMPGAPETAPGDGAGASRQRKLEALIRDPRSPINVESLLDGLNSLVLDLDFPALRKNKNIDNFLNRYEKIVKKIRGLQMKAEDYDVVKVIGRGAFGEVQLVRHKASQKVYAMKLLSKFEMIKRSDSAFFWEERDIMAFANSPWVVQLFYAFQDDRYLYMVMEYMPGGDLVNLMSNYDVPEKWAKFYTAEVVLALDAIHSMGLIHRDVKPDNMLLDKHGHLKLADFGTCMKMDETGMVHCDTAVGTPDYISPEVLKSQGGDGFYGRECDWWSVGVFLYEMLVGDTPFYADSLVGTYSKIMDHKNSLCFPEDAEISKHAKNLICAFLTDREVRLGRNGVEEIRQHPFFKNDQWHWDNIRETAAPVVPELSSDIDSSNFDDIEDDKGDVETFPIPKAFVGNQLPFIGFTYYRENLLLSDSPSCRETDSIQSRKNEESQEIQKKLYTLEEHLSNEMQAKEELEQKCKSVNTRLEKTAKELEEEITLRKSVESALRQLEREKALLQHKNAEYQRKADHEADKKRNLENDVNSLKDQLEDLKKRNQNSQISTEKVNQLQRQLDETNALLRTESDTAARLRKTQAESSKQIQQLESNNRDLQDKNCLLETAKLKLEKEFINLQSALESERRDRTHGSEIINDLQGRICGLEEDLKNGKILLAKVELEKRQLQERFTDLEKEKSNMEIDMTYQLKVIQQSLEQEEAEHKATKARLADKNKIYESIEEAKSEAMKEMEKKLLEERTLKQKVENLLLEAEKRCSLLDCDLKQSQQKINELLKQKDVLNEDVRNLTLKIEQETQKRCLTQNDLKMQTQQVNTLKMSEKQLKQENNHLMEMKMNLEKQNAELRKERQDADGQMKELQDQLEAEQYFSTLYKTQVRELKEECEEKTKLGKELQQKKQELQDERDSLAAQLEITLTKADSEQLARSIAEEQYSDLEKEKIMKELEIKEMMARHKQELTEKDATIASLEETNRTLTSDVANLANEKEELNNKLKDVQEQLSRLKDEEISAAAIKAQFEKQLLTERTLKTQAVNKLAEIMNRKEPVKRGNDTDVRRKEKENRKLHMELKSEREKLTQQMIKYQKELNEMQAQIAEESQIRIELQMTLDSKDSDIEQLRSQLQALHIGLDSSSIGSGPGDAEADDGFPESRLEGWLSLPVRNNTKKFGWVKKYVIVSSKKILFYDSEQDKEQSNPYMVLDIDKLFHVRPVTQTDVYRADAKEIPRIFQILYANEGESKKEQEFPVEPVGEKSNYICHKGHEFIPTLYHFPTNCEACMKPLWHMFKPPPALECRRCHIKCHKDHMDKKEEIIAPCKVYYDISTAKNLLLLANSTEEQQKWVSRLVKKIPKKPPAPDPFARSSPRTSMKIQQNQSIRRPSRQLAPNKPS
The target of test [17] is T1, Tyrosine-protein kinase receptor TYRO3 (Homo sapiens). The conditions noted are these: at 1 µM.
The target of test [18] is Proto-oncogene tyrosine-protein kinase ROS (Homo sapiens) (UniProt P08922). The conditions noted are these: at 1 µM.
In test [19] the target is Rho-associated protein kinase 2 (Homo sapiens) (UniProt O75116). The conditions noted are these: at 1 µM.
The target in test [20] is Proto-oncogene tyrosine-protein kinase ROS (Homo sapiens) (UniProt P08922). The conditions noted are these: at 10 µM.

Structures are written as SMILES.

Chain of Macrophage-stimulating protein receptor (Homo sapiens) (Q04912 25-304 limits assumed): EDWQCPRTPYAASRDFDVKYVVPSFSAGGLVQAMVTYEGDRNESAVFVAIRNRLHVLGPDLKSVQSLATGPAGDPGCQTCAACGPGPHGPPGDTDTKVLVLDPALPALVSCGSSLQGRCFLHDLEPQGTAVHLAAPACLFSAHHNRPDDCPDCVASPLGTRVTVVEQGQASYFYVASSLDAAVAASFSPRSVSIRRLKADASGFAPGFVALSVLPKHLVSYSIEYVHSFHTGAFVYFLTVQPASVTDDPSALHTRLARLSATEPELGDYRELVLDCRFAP
Chain of Macrophage-stimulating protein receptor (Homo sapiens) (Q04912 310-1400 limits assumed): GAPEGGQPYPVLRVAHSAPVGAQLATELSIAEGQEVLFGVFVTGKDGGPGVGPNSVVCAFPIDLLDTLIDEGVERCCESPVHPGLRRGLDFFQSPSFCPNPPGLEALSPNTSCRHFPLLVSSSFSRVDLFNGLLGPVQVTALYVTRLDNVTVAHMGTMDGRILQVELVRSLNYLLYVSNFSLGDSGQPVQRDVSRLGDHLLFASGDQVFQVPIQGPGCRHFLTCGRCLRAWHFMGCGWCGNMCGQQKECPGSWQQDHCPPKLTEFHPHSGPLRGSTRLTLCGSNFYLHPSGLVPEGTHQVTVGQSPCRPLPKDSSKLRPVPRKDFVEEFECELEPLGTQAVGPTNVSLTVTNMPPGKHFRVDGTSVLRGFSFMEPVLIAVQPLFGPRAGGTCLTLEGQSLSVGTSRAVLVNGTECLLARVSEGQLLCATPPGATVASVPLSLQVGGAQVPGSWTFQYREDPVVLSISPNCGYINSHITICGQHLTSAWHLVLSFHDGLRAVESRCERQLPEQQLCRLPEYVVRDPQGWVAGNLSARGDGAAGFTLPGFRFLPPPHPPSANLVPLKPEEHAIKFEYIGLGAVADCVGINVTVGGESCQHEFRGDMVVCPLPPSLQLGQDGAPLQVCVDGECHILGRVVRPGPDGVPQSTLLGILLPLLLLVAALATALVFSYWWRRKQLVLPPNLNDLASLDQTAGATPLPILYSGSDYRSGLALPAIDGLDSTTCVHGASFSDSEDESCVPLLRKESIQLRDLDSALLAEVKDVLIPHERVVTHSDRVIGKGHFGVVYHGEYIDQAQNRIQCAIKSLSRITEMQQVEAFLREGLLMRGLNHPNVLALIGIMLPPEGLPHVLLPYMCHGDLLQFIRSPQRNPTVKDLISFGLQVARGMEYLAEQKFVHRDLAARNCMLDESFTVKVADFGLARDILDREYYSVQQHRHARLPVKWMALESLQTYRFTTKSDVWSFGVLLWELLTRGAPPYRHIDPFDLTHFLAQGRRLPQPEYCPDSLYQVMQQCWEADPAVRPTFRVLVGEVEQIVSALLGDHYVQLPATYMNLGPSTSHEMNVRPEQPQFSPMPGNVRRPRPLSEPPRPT
Chain of Proto-oncogene tyrosine-protein kinase receptor Ret (Homo sapiens) (P07949 whole entry): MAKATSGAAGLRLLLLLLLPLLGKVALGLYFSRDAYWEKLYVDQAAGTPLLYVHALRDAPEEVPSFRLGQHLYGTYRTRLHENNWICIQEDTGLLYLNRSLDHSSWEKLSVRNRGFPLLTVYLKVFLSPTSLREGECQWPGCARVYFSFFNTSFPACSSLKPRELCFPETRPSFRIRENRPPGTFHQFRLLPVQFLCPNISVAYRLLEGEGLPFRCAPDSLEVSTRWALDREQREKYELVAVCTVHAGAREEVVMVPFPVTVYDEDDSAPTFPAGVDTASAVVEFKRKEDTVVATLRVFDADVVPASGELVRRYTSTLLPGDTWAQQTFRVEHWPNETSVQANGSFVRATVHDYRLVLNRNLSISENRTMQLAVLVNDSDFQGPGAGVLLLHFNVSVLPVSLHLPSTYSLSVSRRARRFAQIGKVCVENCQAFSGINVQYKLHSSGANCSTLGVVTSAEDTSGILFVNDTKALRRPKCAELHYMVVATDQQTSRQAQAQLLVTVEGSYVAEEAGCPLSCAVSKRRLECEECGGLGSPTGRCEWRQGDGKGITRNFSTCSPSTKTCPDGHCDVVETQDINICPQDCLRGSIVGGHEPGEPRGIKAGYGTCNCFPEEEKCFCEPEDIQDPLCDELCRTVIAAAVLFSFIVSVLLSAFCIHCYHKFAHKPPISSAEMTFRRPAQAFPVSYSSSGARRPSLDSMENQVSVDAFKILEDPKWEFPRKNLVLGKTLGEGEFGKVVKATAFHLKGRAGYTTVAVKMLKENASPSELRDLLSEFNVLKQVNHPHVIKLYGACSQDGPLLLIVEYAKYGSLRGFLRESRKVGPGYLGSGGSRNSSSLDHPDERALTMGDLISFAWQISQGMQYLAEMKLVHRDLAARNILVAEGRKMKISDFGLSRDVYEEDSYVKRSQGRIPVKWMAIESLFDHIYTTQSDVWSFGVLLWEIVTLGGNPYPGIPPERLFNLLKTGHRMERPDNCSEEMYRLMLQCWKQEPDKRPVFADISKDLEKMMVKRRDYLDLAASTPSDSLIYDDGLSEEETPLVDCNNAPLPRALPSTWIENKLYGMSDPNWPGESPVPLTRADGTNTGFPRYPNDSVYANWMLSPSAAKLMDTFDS

Take `O=C1Cc2c([nH]c3ccc(Br)cc23)-c2ccccc2N1`: the residual activity in test [1] was found to be 72%; in test [2] it was 72%; in [3] it was 77%; in test [4], 83%; in test [5] it was 78%; in test [6], 77%. Further, the residual activity in test [7] amounted to 12%; in test [8] it was 9%.
Take `Nc1nccc(-c2c(-c3ccc(F)cc3)ncn2C2CCNCC2)n1`: the residual activity worked out at 54% in [9]; 36% in test [10]; 83% in test [7]; 50% in test [8]; 70% in [11].
Turning to `O=C1NC(=O)C(c2cn(CCCn3ccnc3)c3ccccc23)=C1Nc1ccccc1`, the residual activity stood at 102% in test [12]; 70% in test [1]; 8% in [5]; 1% in [6]; 3% in [9]; 1% in test [10]. For the same compound, the residual activity is 0% in [7]; -1% in test [8]; 5% in test [13]; 2% in [11]; 62% in test [14]; 78% in test [15].
Turning to `CC(C)N(CCC(=O)c1ccc2ccccc2c1)Cc1ccccc1`, the residual activity in test [16] was found to be 82%; in [3], 67%; in test [17] it was 84%; in [9], 54%; in test [10], 52%; in test [14] it was 81%. The residual activity in test [15] was found to be 79%.
For the compound `COc1ccc2c(c1)c(C1=C(c3c[nH]c4ccccc34)C(=O)NC1=O)cn2CCCN(C)C`, the residual activity in [12] amounted to 75%; in test [1] it was 45%; in test [2] it was 77%; in [3], 56%; in [17] it was 79%; in [4], 76%. Also, the residual activity in test [5] was 6%; in test [6], 1%; in test [9], 2%; in test [10] it was -1%; in test [7], 0%; in [8] it was -2%. The residual activity was found to be 4% in [13] and 2% in test [11].
Consider `O=C(Nc1nc2ccccc2n1CCN1CCOCC1)c1cccc([N+](=O)[O-])c1`, for which the residual activity in test [12] worked out at 88%; in [1] it was 101%; in test [9], 104%; in [10], 83%; in test [13] it was 108%; in test [11], 80%.
`CN([C@@H](Cc1ccc(OS(=O)(=O)c2cccc3cnccc23)cc1)C(=O)N1CCN(c2ccccc2)CC1)S(=O)(=O)c1cccc2cnccc12`: the residual activity is 118% in test [17], 99% in test [7] and 99% in test [8].
`COc1ccc(COc2ccc(Cc3cnc(N)nc3N)cc2OC)cc1`: the residual activity in test [16] is 78%; in test [3], 62%; in [18] it was 81%; in [5], 131%; in test [6] it was 109%; in [9] it was 64%. Also, the residual activity was 64% in test [10]; 71% in [8]; 110% in [13]; 116% in test [11]; 99% in test [15].
For `O=C1NC(=O)C(c2c[nH]c3ccccc23)=C1c1c[nH]c2ccccc12`, the residual activity is 79% in test [12]; 28% in test [1]; 70% in test [3]; 22% in test [5]; 3% in [6]; 27% in test [9]. The residual activity stood at 3% in test [10]; 5% in test [7]; 0% in [8]; 9% in test [13]; 1% in [11]; 98% in test [14]. Moreover, in [15], the residual activity worked out at 73%.
As to `O=S(=O)(NCCNC/C=C/c1ccc(Br)cc1)c1cccc2cnccc12`, the residual activity in test [1] amounted to 82%; in [5], 53%; in test [6], 24%; in [9], 26%; in test [10] it was 6%; in test [7], 70%. Moreover, the residual activity in [8] amounted to 13%; in [13], 18%; in [11] it was 9%.
As to `CN(C)S(=O)(=O)c1ccc2c(c1)/C(=C/c1cc3c([nH]1)CCCC3)C(=O)N2`, the residual activity in test [19] was 99%; in [12], 22%; in test [1], 37%; in test [2], 64%; in [3], 83%; in test [17], 67%. Besides, the residual activity in test [4] came to 69%; in [5] it was 95%; in test [6], 95%; in test [9], 61%; in test [10], 42%; in [7], 36%. For the same compound, the residual activity in test [8] came to 17%; in test [13], 84%; in test [11], 89%; in test [14], 87%; in test [15] it was 86%.
For the compound `Fc1ccc(-c2nc3n(c2-c2ccncc2)CCS3)cc1`, the residual activity was found to be 98% in [12]; 83% in [1]; 73% in test [5]; 81% in test [6]; 64% in test [9]; 52% in [10]. For the same compound, the residual activity in [11] was determined as 92%; in test [14], 16%; in test [15], 3%.
For the compound `CCOC(=O)c1c(C)[nH]c(/C=C2\C(=O)Nc3ccccc32)c1C`, the residual activity was determined as 24% in test [12]; 14% in test [1]; 88% in test [9]; 75% in test [10]; 72% in test [7]; 77% in test [8]. Besides, the residual activity in [13] stood at 88%; in [11], 90%.
Consider `COc1ccc(-c2cnc3c(-c4ccsc4)cnn3c2)cc1`, for which the residual activity was 89% in test [12]; 99% in test [1]; 87% in test [3]; 95% in test [17]; 93% in test [4]; 67% in test [9]. Also, the residual activity in [10] is 51%; in test [13], 100%; in test [11] it was 136%; in test [14] it was 81%.
For `Cc1cc(C)c(/C=C2\C(=O)Nc3ccccc32)[nH]1`, the residual activity in test [16] was 80%; in test [17] it was 68%; in test [4], 62%; in [5], 51%; in test [6], 11%; in [9], 26%. The residual activity in test [10] turned out to be 5%; in [7], 27%; in test [8] it was 4%; in test [13], 38%; in test [11], 17%; in test [14] it was 79%. Besides, the residual activity in test [15] turned out to be 98%.
Consider `O=C(Nc1ccc(Cl)cc1)c1ccccc1NCc1ccncc1`, for which the residual activity in [12] was 53%; in [1] it was 6%; in test [5], 129%.
Take `O=C(O)/C=C/c1cc(Br)c(Br)c(Br)c1Br`: the residual activity in test [12] came to 103%; in test [1] it was 103%; in test [2], 56%; in test [3], 43%; in test [18] it was 108%; in test [20], 97%. Besides, the residual activity in [17] came to 98%; in test [4], 106%; in [5] it was 110%; in test [6], 89%; in test [9] it was 59%; in test [10] it was 43%. Further, the residual activity in test [14] came to 77%; in test [15], 90%.
For the compound `O=C1Nc2ccccc2/C1=C\c1c(Cl)[nH]c2ccccc12`, the residual activity stood at 81% in test [16]; 86% in test [2]; 67% in [4]; 60% in test [9]; 25% in test [10]; 44% in test [8]. The residual activity was found to be 51% in [13], 33% in test [11] and 45% in test [15].
For the compound `COc1ccc(CNC(=O)Nc2ncc([N+](=O)[O-])s2)cc1`, the residual activity turned out to be 106% in test [17], 108% in test [4], 136% in [5] and 109% in test [6].
For the compound `CCOc1nc(NC(=O)Cc2cc(OC)ccc2OC)cc(N)c1C#N`, the residual activity in test [8] was determined as 71%.
As to `O=C(c1ccccc1)c1ccc(N2CCOCC2)cc1O`, the residual activity in [16] was 90%; in test [12] it was 94%; in test [1] it was 100%; in test [2] it was 90%; in [3] it was 99%; in [18], 96%. The residual activity in [20] was found to be 98%; in test [5], 96%; in test [6], 85%; in test [9], 45%; in test [10], 38%; in [11], 130%. Also, the residual activity in test [14] was determined as 79%; in test [15], 83%.
In the case of `N#Cc1c(NC(=O)c2cccc3ccccc23)sc2c1CCCC2`, the residual activity came out at 99% in [16]; 74% in [2]; 65% in [3]; 93% in test [18]; 96% in [20]; 92% in test [4]. Also, the residual activity is 94% in test [6]; 49% in [9]; 51% in test [10]; 92% in [13]; 90% in test [11].

The values above are taken from ChEMBL document CHEMBL2218924, “A broad activity screen in support of a chemogenomic map for kinase signalling research and drug discovery” (Biochem J, 2013).
